# Compound activity as filed in PubChem BioAssay.
# RORgamma inh – qHTS for inhibitors of ROR gamma transcriptional activity. Drosophila S2 Gal4-RORgamma UAS-luciferase reporter, 20 h. Nuclear receptor ROR-gamma (Mus musculus), P51450. Potency, µM (top dose mostly 53.6 µM), usual class: inhibitors. 5.4% of 310,000 active; also: nearly all actives have a fitted effect of over 60% in size
# Target sequence (P51450 whole entry, looked up, the tested form may be a part): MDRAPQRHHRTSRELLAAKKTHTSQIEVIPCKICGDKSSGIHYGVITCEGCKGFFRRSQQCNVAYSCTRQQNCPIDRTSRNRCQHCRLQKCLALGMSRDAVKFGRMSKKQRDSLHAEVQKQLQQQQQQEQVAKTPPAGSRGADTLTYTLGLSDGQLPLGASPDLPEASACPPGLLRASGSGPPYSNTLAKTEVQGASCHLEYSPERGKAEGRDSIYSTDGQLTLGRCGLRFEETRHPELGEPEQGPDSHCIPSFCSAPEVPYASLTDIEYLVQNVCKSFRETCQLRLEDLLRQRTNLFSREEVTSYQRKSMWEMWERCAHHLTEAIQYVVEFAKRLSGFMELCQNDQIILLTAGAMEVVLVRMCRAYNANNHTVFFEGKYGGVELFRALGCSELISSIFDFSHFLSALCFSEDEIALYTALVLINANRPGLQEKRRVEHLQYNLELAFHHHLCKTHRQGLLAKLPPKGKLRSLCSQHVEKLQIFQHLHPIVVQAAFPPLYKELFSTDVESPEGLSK
#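 Drosophila Schneider cells stably carrying a metallothionein-driven Gal4 DBD–ROR gamma fusion and a UAS-Photinus luciferase reporter were exposed to compound for 1 hr, then induced with copper sulfate (700 uM final) for 20 hr at ambient temperature before luminescence reading.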
# VP16 counter – VP16 counterscreen qHTS for inhibitors of ROR gamma transcriptional activity | Drosophila S2 Gal4-VP16 UAS-luciferase, luminescence, 20 h | Potency, µM (titrated, usually from 53.6 µM), most hits filed as inhibitors | 3.5% of 310,000 active;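 also: Gal4-VP16 expression switched on by copper sulfate through the metallothionein promoter; nearly all actives have a fitted effect of over 50% in size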
# Luc counter – Counterscreen for Luciferase (Kinase-Glo TM) Inhibition; Kinase-Glo luciferase, ATP luminescence, 8 min; Potency, µM (doses to about 38.3 µM), most hits filed as inhibitors; 0.28% of 200,000 active; AID 1379, 2008; also: nearly all actives have a fitted effect of over 60% in size
#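 Recombinant Kinase-Glo luciferase, 10 uM ATP (linear range), luciferin; imidazole pH 7.2 / KCl / MgCl2 / Tween / BSA buffer; 8 min RT; luminescence.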
# Numbers stand for hits; . = inactive; ? = inconclusive; / = no result shown; [ ] = dose if it differs, or a comment. Hits are enriched below; roughly 6.4% of the tested compounds scored in any of these assays. Calls follow the shape of the dose curve; as a rule, active = well fitted curve in the direction sought with a large enough effect; inconclusive = small, poorly fitted or top-dose-only effect, or another doubt; inactive = no such curve, though single readings can be large; an effect the other way counts as inactive or inconclusive.
SMILES,RORgamma inh,VP16 counter,Luc counter
COc1ccc(-c2csc(NC(=S)NC(=O)/C=C/c3ccccc3)n2)cc1Br,.,.,/
S=c1[nH]nc(-c2cc(-c3ccccc3)n[nH]2)n1/N=C/c1c(Cl)cccc1Cl,?,.,/
Nc1ccc(C(=O)N/N=C\C=C\c2ccc([N+](=O)[O-])cc2)cc1,.,.,.
COc1ccc(NCC(=O)N/N=C/c2ccc3c(c2)OCCO3)cc1,0.13µM,.,.
C=C(CO)C1Cc2cc(C(C)=O)ccc2O1 (centres undefined),.,.,/
CC1(c2ccccc2)CC(c2ccccc2)=Nc2ccccc2N1 (centres undefined),.,.,/
CC[C@@H](c1ccccc1)n1c(=O)n2n(c1=O)[C@H]1[C@H](O)[C@H]3O[C@@H]3/C(=N/OC/C=C(\C)CCC=C(C)C)[C@@H]1CC2,.[10 µM],.[10 µM],/
CCn1nnc2cc(C(=O)O)ccc21,.,.,/
O=C(COc1ccc(Br)cc1)NNC(=S)NC(=O)c1ccccc1[N+](=O)[O-],?,?,.
CCOC(=O)c1cc(-c2ccccc2)nc2c1c(C)nn2-c1ccccn1,3.98µM,11.2µM,.
Cc1ccc(NC(=S)NC2CCCC2)cc1C,2.8µM,3.5µM,.
CSCCC(NS(=O)(=O)c1ccc2ccccc2c1)C(=O)OCC(=O)c1ccc(C(C)C)cc1 (centres undefined),.,.,.
C=CCn1c(-c2cccc(OC)c2OC)n[nH]c1=S,11µM,?,.
CN(CC(=O)NCCc1ccc(S(N)(=O)=O)cc1)S(=O)(=O)c1cccc2nsnc12,.,.,/
CCOC(=O)N1CCN(C(=O)CCCn2nnnc2CN2CCC(C)CC2)CC1,.,.,/
COc1ccc(N(Cc2ccccc2)N=O)cc1,.[1.91 µM],.,/
COc1ccc(-c2cnn3c(N)c(S(=O)(=O)C(C)(C)C)cnc23)cc1,11µM,?,.
Cc1nn(CCC(=O)NNC(=S)Nc2ccccc2)c(C)c1Br,0.316µM,?,.
COCCCNC(=O)C1=CCN(S(=O)(=O)c2ccc(C)cc2)CC1,.,.,/
CC(C)CN1C(=O)c2ccc(NC(=O)Cc3ccccc3)cc2C1=O,.,.,.
CSc1ccccc1NC(=S)NCc1ccc(Cl)cc1,7.1µM,11µM,/
O=C(/C=C/c1c(Cl)nc2ccccn12)Nc1ccc(F)cc1,.,?,.
COC(=O)/C=C1\OC(c2ccccc2)=CC1=O,.[10 µM],?,.
CCSc1nnc(-c2ccc(Cl)cc2)c2ccccc12,.,.,.
O=C(NNC1=C(C(=O)C(F)(F)F)CCC1)c1ccccc1Cl,5.6µM,6.3µM,.
SMILES,RORgamma inh,VP16 counter,Luc counter
Cc1cc(C)n(-c2nc3ccccc3[nH]c2=O)n1,.,.,.
NC(=O)N/N=C1\CCS(=O)(=O)c2ccc(F)cc21,.,.,/
O=C(NCCc1ccccc1)c1ccccc1F,?,?,.
Cc1cccc(N(CC(=O)NCc2ccco2)C(=O)CCC(=O)Nc2nccs2)c1C,.,.,/
O=C1[C@H]2[C@H]3[C@H](O)[C@H](O)C/C(=N/OC[C@@H](O)COCc4ccco4)[C@@H]3CC[C@@H]2C(=O)N1C[C@@H]1CCCO1,.[10 µM],.[10 µM],/
O=[N+]([O-])c1ccc(N2CCOCC2)cc1O,.,.,/
O=C(/C=C/c1ccccc1Cl)c1ccc(O)cc1,10µM,?,/
O=C(Nc1nccs1)c1ccc2ccccc2c1,7.9µM,6.3µM,/
Cc1ccc(NC(=S)N(CCN(C)C)C(C)c2ccco2)cc1C (centres undefined),.,?,.
Cc1ccc(C2=NNC(C(O)C(O)C(O)CO)S2)cc1 (centres undefined),?,?,.
Cc1[nH]n(-c2ccccc2)c(=O)c1C(=O)c1ccccc1,?,.,/
COc1ccc(CNC(=O)c2ccc(-c3ccccc3)cc2)cc1,.,.,.
Cc1cccc(C(=O)N/N=C/c2ccc3c(c2)OCO3)n1,.,.,.
Cc1ccc(/C=C2\SC(=S)N(CC3CCCO3)C2=O)o1 (centres undefined),13µM,?,/
O=C(C1=C[C@@H]2[C@H]3C(=O)N(c4ccccc4)C(=O)[C@H]3[C@@H](C(=O)c3ccc(Cl)cc3)N2C=C1)c1ccccc1,.,.,.
COc1cccc(NC(=S)N(Cc2ccco2)C(C)c2ccco2)c1 (centres undefined),?,18µM,.
CC1=C(C(=O)OC2CCCCC2)C(c2ccccc2Br)NC(=O)N1 (centres undefined),.[1.91 µM],.,/
COc1ccccc1-c1cc(C(=O)N/N=C/c2ccc(C)s2)c2ccccc2n1,2.8µM,4.5µM,.
CCC1Oc2ccc(C)cc2N(CC(=O)NCc2cccc(OC)c2)C1=O (centres undefined),?,22µM,.
C=CCNC(=S)Nc1c(C(=O)OC)[nH]c2cc(OC)ccc12,2.8µM,?,/
Cc1c(NC(=S)NC(=O)C(C)(C)C)cccc1[N+](=O)[O-],14µM,20µM,.
COc1cc(NC(=S)NC(=O)c2cc(C)cc(C)c2)ccc1NC(=O)c1cccs1,2µM,1.78µM,.
CCC1CCCCN1C(=O)C1CC(c2cc(Cl)c(OC)cc2OC)=NO1 (centres undefined),.,.,.
